# According to the supplement of paper PMC10723795:
# ± gives the standard deviation of the averaged measurements.
# How the values were obtained:
# DLD1 = assay: nucleolar normality score relative to DMSO (fraction of DMSO control); RPE1 is a non-cancer human cell line; higher = more normal nucleoli (less nucleolar stress)
# Procedure: (§1)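 Selected screen hits were validated in hTERT lines (BJ5TA, CHON-002, RPE1) and cancer lines (DLD1, HCT116). Cells were immunostained for nucleolin and UBF and the nucleolar normality score was measured per field of view, with 4 fields per drug. Scores are normalized to each cell line's own DMSO control. Dose and time are not stated for this panel.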
# HCT116 = assay: as above
# Procedure: as §1
smiles,measurement,setting,value
CC[C@@]1(O)C(=O)OCc2c1cc1n(c2=O)Cc2cc3ccccc3nc2-1 [Camptothecin],nucleolar normality score,DLD1,0.402 ± 0.049
same,nucleolar normality score,HCT116,0.407 ± 0.015
